Assay in all cases: DAPPL (digital affinity profiling via proximity ligation, sequencing); 10 mM Tris-HCl pH 7.5, 50 mM NaCl, 1 mM DTT, 4% glycerol, room temperature, 30 min; GST-TFs on glutathione beads, 16-mer random dsDNA library, 0.1% formaldehyde crosslink after washing; high values mean tight binding
One experiment concerns the target T1, FLI1 (Homo sapiens, UniProt Q01543 1-452).
T1 sequence: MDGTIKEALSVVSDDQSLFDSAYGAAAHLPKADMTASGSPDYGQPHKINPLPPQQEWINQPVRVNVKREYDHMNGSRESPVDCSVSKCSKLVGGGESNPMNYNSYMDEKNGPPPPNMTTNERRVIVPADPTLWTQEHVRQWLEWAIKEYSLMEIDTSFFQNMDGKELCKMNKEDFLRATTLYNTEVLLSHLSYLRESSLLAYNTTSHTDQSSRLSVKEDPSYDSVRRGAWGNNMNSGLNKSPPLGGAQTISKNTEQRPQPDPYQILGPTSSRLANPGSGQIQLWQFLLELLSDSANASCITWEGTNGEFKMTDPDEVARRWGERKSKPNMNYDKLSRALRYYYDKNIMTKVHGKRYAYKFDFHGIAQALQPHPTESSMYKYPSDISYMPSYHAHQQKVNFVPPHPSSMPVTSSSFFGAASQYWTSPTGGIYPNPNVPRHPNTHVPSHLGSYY
As to conditions: protein: recombinant; tags: N-terminal GST; dsDNA, one strand shown. In outline:
(§1)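 Pools of DNA-barcoded human transcription factors, expressed in yeast as GST fusions on glutathione beads and combined with a tag-only sample, were incubated with 200 nmole of a 16-mer random double-stranded DNA library. Incubation took 30 min at room temperature in Tris/NaCl/DTT/glycerol buffer and was followed by washing, 0.1% formaldehyde crosslinking, proximity ligation (BsaI/T4 ligase, 1 h, 37 °C), PCR amplification and sequencing on an Illumina NextSeq500. Binding signal is the ratio of a hexamer's read frequency for a factor to its frequency for the tag-only sample.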

The target of another experiment is T2, ELK1 (Homo sapiens, UniProt P19419 1-428).
T2 sequence: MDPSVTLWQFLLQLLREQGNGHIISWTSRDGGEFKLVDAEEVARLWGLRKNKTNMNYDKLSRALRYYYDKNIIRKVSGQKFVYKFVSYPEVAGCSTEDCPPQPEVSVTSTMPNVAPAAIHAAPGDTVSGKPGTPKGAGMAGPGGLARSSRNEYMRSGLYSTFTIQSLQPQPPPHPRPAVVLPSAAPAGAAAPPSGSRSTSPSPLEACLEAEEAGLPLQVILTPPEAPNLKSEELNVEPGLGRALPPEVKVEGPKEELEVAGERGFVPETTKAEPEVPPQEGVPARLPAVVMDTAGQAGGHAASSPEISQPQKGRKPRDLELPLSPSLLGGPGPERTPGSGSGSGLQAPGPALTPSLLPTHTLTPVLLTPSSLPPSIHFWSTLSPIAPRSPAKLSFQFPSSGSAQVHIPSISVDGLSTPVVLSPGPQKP
To be noted: protein: recombinant; tags: N-terminal GST; dsDNA, one strand shown. Put shortly: as §1

For the next experiment, the target named is T3, GABPA (Homo sapiens, UniProt Q06546 1-454).
T3 sequence: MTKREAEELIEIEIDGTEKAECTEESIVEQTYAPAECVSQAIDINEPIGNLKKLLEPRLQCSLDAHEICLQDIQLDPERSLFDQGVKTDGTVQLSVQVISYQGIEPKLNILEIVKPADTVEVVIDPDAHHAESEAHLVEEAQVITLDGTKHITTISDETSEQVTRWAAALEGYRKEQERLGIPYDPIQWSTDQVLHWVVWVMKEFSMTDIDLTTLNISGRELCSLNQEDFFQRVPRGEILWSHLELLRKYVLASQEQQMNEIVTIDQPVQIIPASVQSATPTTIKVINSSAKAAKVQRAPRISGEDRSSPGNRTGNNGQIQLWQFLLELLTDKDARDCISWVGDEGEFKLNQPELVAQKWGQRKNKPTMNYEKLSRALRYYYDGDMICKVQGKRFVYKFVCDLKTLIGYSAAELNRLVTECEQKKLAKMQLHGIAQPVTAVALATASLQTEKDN
As to conditions: protein: recombinant; tags: N-terminal GST; dsDNA, one strand shown. In outline:
as §1

The next experiment concerns the target T4, ERG (Homo sapiens, UniProt P11308 1-479).
T4 sequence: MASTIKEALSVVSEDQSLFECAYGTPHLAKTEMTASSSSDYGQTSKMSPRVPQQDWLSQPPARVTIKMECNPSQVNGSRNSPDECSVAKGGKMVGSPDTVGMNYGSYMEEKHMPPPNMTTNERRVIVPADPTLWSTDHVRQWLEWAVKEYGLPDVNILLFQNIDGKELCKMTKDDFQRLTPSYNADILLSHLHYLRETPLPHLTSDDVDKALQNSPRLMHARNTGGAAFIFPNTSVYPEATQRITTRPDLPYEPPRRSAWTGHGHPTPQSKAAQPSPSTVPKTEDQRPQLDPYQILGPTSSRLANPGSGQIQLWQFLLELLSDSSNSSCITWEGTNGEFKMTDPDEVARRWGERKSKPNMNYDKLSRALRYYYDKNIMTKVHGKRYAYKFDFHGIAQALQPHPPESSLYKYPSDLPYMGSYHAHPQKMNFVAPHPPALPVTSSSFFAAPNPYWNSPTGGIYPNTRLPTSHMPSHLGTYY
To be noted: protein: recombinant; tags: N-terminal GST; dsDNA, one strand shown. Put shortly:
as §1

In the next experiment the target is ELF1 (Homo sapiens, UniProt P32519 1-619). As to conditions: protein: recombinant; tags: N-terminal GST; dsDNA, one strand shown. In outline:
as §1

The target of the next experiment is T5, EHF (Homo sapiens, UniProt Q9NZC4 1-300).
T5 sequence: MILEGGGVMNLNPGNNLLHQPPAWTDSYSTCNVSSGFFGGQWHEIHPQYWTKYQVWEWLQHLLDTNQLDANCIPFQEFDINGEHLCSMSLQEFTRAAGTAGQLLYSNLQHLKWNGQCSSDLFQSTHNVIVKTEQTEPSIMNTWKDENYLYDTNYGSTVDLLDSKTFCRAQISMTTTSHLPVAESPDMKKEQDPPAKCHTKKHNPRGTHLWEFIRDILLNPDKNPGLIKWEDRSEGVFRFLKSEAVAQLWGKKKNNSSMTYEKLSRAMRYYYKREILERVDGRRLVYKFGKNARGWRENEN
To be noted: protein: recombinant; tags: N-terminal GST; dsDNA, one strand shown. Put shortly: as §1

A further experiment addresses SPI1 (Homo sapiens, UniProt P17947 1-270). As to conditions: protein: recombinant; tags: N-terminal GST; dsDNA, one strand shown. In outline: as §1
In the next experiment the target is SPIB (Homo sapiens, UniProt Q01892 1-262). As to conditions: protein: recombinant; tags: N-terminal GST; dsDNA, one strand shown. Put shortly: as §1
In the next experiment the target is T6, FEV (Homo sapiens, UniProt Q99581 1-238).
T6 sequence: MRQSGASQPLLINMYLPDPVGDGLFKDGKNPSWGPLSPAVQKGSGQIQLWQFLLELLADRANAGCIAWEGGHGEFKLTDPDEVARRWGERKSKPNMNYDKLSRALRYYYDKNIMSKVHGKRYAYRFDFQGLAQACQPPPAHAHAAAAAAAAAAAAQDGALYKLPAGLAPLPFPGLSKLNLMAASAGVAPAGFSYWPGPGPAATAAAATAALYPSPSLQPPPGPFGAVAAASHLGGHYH
As to conditions: protein: recombinant; tags: N-terminal GST; dsDNA, one strand shown. In outline: as §1

A further experiment deals with ETV5 (Homo sapiens, UniProt P41161 1-510). To be noted: protein: recombinant; tags: N-terminal GST; dsDNA, one strand shown. In outline: as §1
The target in another experiment is HSF1 (Homo sapiens, UniProt Q00613 1-529). As to conditions: protein: recombinant; tags: N-terminal GST; chain copies: 3; dsDNA, one strand shown. Put shortly:
as §1

A further experiment has as its target T7, SPIC (Homo sapiens, UniProt Q8N5J4 1-248).
T7 sequence: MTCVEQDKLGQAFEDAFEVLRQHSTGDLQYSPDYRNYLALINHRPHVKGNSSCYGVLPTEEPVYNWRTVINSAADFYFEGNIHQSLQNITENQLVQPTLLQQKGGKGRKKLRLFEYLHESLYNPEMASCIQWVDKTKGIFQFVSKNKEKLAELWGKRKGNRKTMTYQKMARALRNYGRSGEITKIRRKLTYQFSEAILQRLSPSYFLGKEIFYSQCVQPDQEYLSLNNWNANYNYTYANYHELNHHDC
As to conditions: protein: recombinant; tags: N-terminal GST; dsDNA, one strand shown. In outline: as §1

For a further experiment, the target named is ELF4 (Homo sapiens, UniProt Q99607 1-663). To be noted: protein: recombinant; tags: N-terminal GST; dsDNA, one strand shown. In outline: as §1
The target in another experiment is T8, ELK4 (Homo sapiens, UniProt P28324-2 1-405).
T8 sequence: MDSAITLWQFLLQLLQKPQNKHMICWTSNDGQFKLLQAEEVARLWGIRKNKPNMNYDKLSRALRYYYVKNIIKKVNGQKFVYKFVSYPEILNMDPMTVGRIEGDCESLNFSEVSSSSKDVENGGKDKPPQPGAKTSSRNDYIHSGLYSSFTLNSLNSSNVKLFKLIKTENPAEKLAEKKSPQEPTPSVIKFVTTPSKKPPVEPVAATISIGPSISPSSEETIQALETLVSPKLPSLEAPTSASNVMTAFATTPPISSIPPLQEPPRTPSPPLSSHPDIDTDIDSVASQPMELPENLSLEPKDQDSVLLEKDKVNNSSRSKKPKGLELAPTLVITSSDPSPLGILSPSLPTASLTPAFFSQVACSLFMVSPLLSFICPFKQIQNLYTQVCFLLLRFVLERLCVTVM
To be noted: protein: recombinant; tags: N-terminal GST; dsDNA, one strand shown. In outline: as §1

Another experiment deals with T9, ETV2 (Homo sapiens, UniProt O00321 1-342).
T9 sequence: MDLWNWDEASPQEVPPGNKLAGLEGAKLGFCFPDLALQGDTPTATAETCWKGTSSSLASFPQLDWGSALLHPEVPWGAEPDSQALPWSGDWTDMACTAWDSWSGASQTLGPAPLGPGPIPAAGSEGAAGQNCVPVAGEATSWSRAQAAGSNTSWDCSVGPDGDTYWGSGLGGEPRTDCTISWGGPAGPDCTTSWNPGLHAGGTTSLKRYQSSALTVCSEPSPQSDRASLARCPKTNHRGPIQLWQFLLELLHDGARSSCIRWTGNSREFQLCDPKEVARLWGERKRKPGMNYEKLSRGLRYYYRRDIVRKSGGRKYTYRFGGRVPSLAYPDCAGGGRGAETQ
As to conditions: protein: recombinant; tags: N-terminal GST; dsDNA, one strand shown. Put shortly: as §1

In another experiment the target is T10, ELF3 (Homo sapiens, UniProt P78545 1-371).
T10 sequence: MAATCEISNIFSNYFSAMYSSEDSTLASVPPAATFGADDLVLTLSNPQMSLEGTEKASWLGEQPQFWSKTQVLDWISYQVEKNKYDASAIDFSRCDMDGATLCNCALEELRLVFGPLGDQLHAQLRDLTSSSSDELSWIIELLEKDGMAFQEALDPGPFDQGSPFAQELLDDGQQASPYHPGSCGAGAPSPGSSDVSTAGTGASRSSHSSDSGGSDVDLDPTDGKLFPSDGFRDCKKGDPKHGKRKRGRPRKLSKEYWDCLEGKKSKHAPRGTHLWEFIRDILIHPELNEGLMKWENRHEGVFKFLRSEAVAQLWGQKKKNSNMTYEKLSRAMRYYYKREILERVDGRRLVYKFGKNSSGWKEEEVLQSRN
As to conditions: protein: recombinant; tags: N-terminal GST; dsDNA, one strand shown. In outline: as §1

Another experiment has as its target CRX (Homo sapiens, UniProt O43186 1-299). To be noted: protein: recombinant; tags: N-terminal GST; dsDNA, one strand shown. Put shortly:
as §1

The target in a further experiment is ETV1 (Homo sapiens, UniProt P50549 1-477). To be noted: protein: recombinant; tags: N-terminal GST; dsDNA, one strand shown. Put shortly: as §1
Sequence of ETV1 (P50549 whole entry): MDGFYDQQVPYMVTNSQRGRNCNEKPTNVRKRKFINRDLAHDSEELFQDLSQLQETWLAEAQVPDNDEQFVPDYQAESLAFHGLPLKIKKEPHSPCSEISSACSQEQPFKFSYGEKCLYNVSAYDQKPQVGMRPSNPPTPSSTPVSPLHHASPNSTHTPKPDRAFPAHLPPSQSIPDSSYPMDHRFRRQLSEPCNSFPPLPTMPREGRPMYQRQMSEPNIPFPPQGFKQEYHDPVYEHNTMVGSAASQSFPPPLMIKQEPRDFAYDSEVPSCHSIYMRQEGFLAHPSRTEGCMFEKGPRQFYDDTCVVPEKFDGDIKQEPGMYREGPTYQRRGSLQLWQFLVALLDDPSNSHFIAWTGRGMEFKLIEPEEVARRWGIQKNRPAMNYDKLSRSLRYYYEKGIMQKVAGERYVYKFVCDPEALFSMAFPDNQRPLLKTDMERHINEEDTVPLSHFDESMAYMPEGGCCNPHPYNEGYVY

Sequence of CRX (O43186 whole entry): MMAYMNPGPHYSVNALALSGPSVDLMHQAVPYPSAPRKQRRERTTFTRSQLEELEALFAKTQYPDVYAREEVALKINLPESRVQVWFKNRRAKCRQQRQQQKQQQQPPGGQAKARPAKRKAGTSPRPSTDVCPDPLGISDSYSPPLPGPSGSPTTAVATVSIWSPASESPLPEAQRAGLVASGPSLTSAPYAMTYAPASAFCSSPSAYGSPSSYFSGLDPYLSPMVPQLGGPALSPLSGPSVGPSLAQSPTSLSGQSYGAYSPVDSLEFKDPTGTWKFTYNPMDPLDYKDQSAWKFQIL
Sequence of ETV5 (P41161 whole entry): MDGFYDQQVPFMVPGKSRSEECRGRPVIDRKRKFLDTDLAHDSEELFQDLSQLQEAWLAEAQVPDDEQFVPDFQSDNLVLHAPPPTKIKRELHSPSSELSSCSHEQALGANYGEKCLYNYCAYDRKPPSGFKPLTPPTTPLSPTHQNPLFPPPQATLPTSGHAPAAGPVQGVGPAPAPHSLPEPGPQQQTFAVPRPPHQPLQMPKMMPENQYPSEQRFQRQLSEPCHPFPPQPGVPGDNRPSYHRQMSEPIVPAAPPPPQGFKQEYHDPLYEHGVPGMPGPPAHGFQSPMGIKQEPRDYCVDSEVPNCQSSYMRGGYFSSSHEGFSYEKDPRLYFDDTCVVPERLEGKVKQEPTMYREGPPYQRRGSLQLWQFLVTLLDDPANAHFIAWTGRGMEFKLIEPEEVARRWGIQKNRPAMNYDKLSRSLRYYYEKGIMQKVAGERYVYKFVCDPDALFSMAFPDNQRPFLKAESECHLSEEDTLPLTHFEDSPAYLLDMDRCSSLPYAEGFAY
Sequence of SPIB (Q01892 whole entry): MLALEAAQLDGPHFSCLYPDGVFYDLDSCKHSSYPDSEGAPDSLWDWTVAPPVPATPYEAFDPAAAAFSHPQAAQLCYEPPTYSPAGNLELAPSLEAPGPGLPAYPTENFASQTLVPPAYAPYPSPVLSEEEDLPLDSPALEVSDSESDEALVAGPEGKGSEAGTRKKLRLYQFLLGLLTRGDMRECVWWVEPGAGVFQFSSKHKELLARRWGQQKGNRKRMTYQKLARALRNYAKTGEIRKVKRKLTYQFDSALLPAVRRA
Sequence of HSF1 (Q00613 whole entry): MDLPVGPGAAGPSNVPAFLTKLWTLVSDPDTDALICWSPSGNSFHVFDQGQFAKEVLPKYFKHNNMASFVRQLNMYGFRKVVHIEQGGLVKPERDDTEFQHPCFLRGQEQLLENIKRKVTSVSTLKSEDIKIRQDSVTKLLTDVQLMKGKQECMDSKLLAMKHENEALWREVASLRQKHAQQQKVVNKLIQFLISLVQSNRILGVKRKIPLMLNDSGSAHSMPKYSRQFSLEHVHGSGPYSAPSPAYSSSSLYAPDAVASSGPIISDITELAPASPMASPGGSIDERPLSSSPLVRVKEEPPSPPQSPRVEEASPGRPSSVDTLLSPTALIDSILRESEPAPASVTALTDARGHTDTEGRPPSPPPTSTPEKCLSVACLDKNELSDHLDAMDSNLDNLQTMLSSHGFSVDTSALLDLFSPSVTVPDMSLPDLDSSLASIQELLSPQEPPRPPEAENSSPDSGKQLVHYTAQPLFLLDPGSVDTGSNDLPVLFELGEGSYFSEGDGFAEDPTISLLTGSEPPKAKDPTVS
Sequence of ELF1 (P32519 whole entry): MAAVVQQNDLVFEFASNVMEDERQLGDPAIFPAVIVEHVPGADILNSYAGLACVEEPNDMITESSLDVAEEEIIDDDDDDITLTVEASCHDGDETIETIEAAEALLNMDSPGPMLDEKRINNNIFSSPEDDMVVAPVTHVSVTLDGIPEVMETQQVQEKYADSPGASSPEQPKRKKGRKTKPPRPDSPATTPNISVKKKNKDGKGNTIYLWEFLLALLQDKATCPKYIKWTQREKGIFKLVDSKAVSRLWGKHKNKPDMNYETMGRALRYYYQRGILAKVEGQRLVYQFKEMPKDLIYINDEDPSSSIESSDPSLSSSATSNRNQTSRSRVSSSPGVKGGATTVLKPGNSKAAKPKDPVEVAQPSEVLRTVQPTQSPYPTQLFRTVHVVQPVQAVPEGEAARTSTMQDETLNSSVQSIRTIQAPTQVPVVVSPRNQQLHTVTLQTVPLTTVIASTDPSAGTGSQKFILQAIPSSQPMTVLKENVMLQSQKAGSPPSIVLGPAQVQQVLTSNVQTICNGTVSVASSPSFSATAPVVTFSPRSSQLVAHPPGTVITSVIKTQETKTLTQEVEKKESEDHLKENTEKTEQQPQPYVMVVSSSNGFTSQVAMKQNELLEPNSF
Sequence of ELF4 (Q99607 whole entry): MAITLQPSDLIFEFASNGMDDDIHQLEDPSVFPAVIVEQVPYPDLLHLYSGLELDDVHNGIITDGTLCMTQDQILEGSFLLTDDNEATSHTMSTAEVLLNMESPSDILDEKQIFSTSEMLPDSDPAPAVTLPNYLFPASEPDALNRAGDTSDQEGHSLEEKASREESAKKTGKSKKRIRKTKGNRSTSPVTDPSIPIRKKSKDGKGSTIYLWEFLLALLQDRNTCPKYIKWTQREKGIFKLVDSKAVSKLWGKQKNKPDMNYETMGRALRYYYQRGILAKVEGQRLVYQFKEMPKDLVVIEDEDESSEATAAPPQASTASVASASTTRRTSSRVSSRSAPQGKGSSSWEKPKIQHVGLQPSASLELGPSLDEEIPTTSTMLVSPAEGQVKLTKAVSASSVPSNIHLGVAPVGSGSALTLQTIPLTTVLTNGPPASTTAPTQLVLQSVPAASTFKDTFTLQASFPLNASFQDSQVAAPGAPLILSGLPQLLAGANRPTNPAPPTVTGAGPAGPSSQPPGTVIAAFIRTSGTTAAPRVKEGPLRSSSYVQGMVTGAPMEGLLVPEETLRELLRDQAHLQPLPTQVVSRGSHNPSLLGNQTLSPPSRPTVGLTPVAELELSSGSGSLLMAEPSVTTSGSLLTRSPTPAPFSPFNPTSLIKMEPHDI

On to AATCAT, for which the binding signal is 1.13 fold enrichment (6-mer frequency, TF over GST control) in the experiment with FLI1; 1.12 fold enrichment (6-mer frequency, TF over GST control) with ELK1; 1.19 fold enrichment (6-mer frequency, TF over GST control) with GABPA; 1.12 fold enrichment (6-mer frequency, TF over GST control) with ERG; 1.16 fold enrichment (6-mer frequency, TF over GST control) with ELF1; 1.17 fold enrichment (6-mer frequency, TF over GST control) with EHF. The binding signal with SPI1 is 1.07 fold enrichment (6-mer frequency, TF over GST control); in the experiment with SPIB, 1.21 fold enrichment (6-mer frequency, TF over GST control); with FEV, 1.1 fold enrichment (6-mer frequency, TF over GST control); with ETV5, 1.15 fold enrichment (6-mer frequency, TF over GST control); in the experiment with HSF1 it was 1.27 fold enrichment (6-mer frequency, TF over GST control); in the experiment with SPIC, 1.14 fold enrichment (6-mer frequency, TF over GST control). The binding signal with ELF4 was 1.06 fold enrichment (6-mer frequency, TF over GST control); in the experiment with ELK4, 1.12 fold enrichment (6-mer frequency, TF over GST control); with ETV2, 1.21 fold enrichment (6-mer frequency, TF over GST control); in the experiment with ELF3 it was 1.17 fold enrichment (6-mer frequency, TF over GST control); with CRX it was 1.39 fold enrichment (6-mer frequency, TF over GST control); in the experiment with ETV1, 1.15 fold enrichment (6-mer frequency, TF over GST control).

The record behind these values is PMC7862700, “An all-to-all approach to the identification of sequence-specific readers for epigenetic DNA modifications on cytosine”.
